Data from PubChem BioAssay (NCI).
About 83,000 compounds went through this panel and 20% of them were active in at least one assay; those are over-represented in the sample as a whole.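 Values shown are percent growth following 48 h exposure of cells in 96-well plates to a single concentration of compound; below 10 was considered active.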 Values without a mark were called inactive. The source made the active and inactive calls.

How the values were obtained:
Assay in all cases: NCI-60 one-dose screen, 48 h (100 = growth as untreated, 0 = no growth, -100 = all killed)
Details in all cases: 10 µM
DU-145 prostate = system: DU-145 prostate
K-562 leukemia = system: K-562 leukemia
MALME-3M melanoma = system: MALME-3M melanoma
MDA-MB-231 breast = system: MDA-MB-231 breast
RXF 393 renal = system: RXF 393 renal
SF-268 CNS = system: SF-268 CNS
SF-295 CNS = system: SF-295 CNS
SF-539 CNS = system: SF-539 CNS
UACC-257 melanoma = system: UACC-257 melanoma
M14 melanoma = system: M14 melanoma
HCT-15 colon = system: HCT-15 colon
HT29 colon = system: HT29 colon
SNB-75 CNS = system: SNB-75 CNS
SNB-19 CNS = system: SNB-19 CNS
U251 CNS = system: U251 CNS
PC-3 prostate = system: PC-3 prostate
SK-MEL-5 melanoma = system: SK-MEL-5 melanoma
UACC-62 melanoma = system: UACC-62 melanoma
LOX IMVI melanoma = system: LOX IMVI melanoma
SK-MEL-28 melanoma = system: SK-MEL-28 melanoma

| SMILES | growth (DU-145 prostate) [%] | growth (K-562 leukemia) | growth (MALME-3M melanoma) | growth (MDA-MB-231 breast) | growth (RXF 393 renal) | growth (SF-268 CNS) | growth (SF-295 CNS) | growth (SF-539 CNS) | growth (UACC-257 melanoma) | growth (M14 melanoma) | growth (HCT-15 colon) | growth (HT29 colon) | growth (SNB-75 CNS) | growth (SNB-19 CNS) | growth (U251 CNS) | growth (PC-3 prostate) | growth (SK-MEL-5 melanoma) | growth (UACC-62 melanoma) | growth (LOX IMVI melanoma) | growth (SK-MEL-28 melanoma) |
| --- | --- | --- | --- | --- | --- | --- | --- | --- | --- | --- | --- | --- | --- | --- | --- | --- | --- | --- | --- | --- |
| CC(CNC(Cc1ccccc1)c1ccccc1)NC(Cc1ccccc1)c1ccccc1 (configuration not stated) | 21.4 | 8.06% (active) | 45% | 17.4% | 43.7% | 53.5% | 61.2% | 52.7% | 76.9% | 30.4% | 30.6% | 4% (active) | 68.9% | 61.7% | 34.3% | 40.7% | 14.2% | 61.4% | -5.75% (active) | 64.2% |
| CCCCCCN=C(N)CCCCCCCCCCC(N)=NCCCCCC | 58.5 | 13.5% | 44.9% | 32.1% | 35.8% | 28.8% | 41% | 29.3% | 79.8% | 23.2% | 31.8% | 14% | 23.8% | 18.4% | 14.8% | 23.8% | 20% | 40.9% | 37.2% | 55.8% |
| C[C@H](NC(=O)[C@@H]1CSSC[C@@H](NC(=O)Cc2nc3ccccc3cc2O)C(=O)NCC(=O)N1C)c1ccccc1 | 83.3 | 43.9% | 125% | 70.8% | 122% | 86.6% | 104% | 79.3% | 85.4% | 64.8% | 102% | 100% | 150% | 95.2% | 95.7% | 81.2% | 82.5% | 77.9% | – | 67.4% |
| NC(=O)c1ccc(Br)o1 | 109 | 105% | 109% | 101% | 112% | 101% | 97.4% | 96.5% | 114% | 108% | 94.1% | 95.7% | 95.3% | 109% | 105% | 102% | 102% | 101% | 98.1% | 107% |
| C#CCn1c(-c2cccc(OCCCCl)c2)nc2c1c(=O)n(C)c(=O)n2C | 65.5 | 12.7% | 84.4% | 75.2% | 104% | 67.1% | 87.3% | 86% | 104% | 52.8% | 86.9% | 102% | 89% | 97% | 90.7% | 26% | 61.4% | 46.2% | 93.8% | 95.7% |
| CCN(CC)CCn1c(=N)n(CC(O)c2ccc(Cl)c(Cl)c2)c2ccccc21 (configuration not stated) | 97 | -0.392% (active) | -35.6% (active) | 45.1% | 76.3% | 87.2% | 103% | 42.4% | -59.8% (active) | -58.6% (active) | 51.2% | 20.1% | 71.8% | 102% | 69.7% | 80.8% | 55.6% | -30.5% (active) | 76.1% | 10.4% |
| Nc1nc2c(nnn2C2CC(O)C(CO)O2)c(=O)[nH]1 (configuration not stated) | 21.8 | 40.5% | 79.5% | 58.5% | 50.6% | 50.2% | 56.4% | 33.4% | 77.7% | 40% | 41.6% | 51.4% | 61.8% | 94.3% | 54.3% | 26.5% | 87% | 25% | 19.5% | 87.5% |
| Cc1ccc(-c2cc(C(=O)Nc3ccc(S(=O)(=O)N4CCCCC4)cc3)[nH]n2)c(O)c1 | 64.8 | 17.9% | 74% | 56.1% | 50.7% | 69.9% | 62.4% | 48.8% | 52% | 62.2% | 23.5% | 2.87% (active) | 81.6% | 69% | 39.3% | 51.8% | 24.8% | 36.2% | – | 78.7% |
| COc1ccc(-c2nsc3c2NC(=O)CC3c2cccc(Cl)c2)cc1 (configuration not stated) | 23.7 | 10.4% | 26.2% | 51.6% | -1.29% (active) | 57.2% | 5.03% (active) | -14.1% (active) | 45% | 19.2% | 27.7% | 2.95% (active) | -0.284% (active) | 54.3% | 35% | 15.7% | 23% | 41.6% | – | 49.8% |
| COC(=O)C1(C(=O)OC)C2C(=O)C3C(C21)C3(C(=O)OC(C)(C)C)C(=O)OC(C)(C)C (configuration not stated) | 118 | 103% | 115% | 121% | 105% | 111% | 103% | 115% | 107% | 104% | 108% | 112% | 88.5% | 110% | 104% | 90.2% | 100% | 112% | – | 107% |
| COc1cc(C2CC(=O)Nc3c2c(C)nn3-c2nc3ccccc3[nH]2)cc(OC)c1O (configuration not stated) | 96.4 | 75.7% | 47.3% | 7.76% (active) | 10.4% | 40.1% | -34.2% (active) | 72.8% | 44.4% | 9.64% (active) | 40.3% | 57.9% | 6.05% (active) | 44.1% | 53.3% | 68.1% | 60.8% | 67.2% | 55.1% | 13.2% |
| FC(F)(F)c1ccc(-c2nc(-c3nc4cc(Cl)c(Cl)cc4[nH]3)c3ccccn23)cc1 | 58.6 | 79.8% | 22.3% | 29.6% | 31.7% | 44.9% | 71.2% | 32.6% | 93.4% | 79.6% | 82.6% | 55.9% | -16.1% (active) | 84.4% | 47.6% | 48.3% | 53.4% | 71.1% | – | 57.4% |
| CCCCN(CCCC)c1ccc(C(=NC(C)CCCN(CC)CC)c2ccc(N(C)C)cc2)cc1 (configuration not stated) | 21.1 | -51.3% (active) | -77.9% (active) | -79.4% (active) | -84% (active) | -43.4% (active) | -72% (active) | -73.2% (active) | -70.6% (active) | -83% (active) | -79.8% (active) | -71.9% (active) | -34% (active) | -23% (active) | -79.9% (active) | -42.4% (active) | -99.6% (active) | -73.5% (active) | -96.7% (active) | -72.1% (active) |
| CN(C)c1ccc2c(c1)OC(N)=C(C#N)C2c1ccc2c(c1)CCCN2C (configuration not stated) | 25.7 | 16.5% | 67.8% | 38.6% | 8.31% (active) | 49.4% | -14.4% (active) | -2.99% (active) | 54.7% | 2.75% (active) | 15.8% | 10.5% | 42.7% | 33.3% | 19.5% | 27.3% | 21.4% | 34.4% | – | 61.5% |
| c1ccc(COCC[P+](c2ccccc2)(c2ccccc2)c2ccccc2)cc1 | 15 | 3.16% (active) | 4.01% (active) | 5.14% (active) | 29.6% | 15.4% | -46% (active) | 18.5% | -22.7% (active) | 10.9% | 71.9% | 1.21% (active) | -5.5% (active) | 9.79% (active) | 5.43% (active) | -4.87% (active) | -72% (active) | 2.32% (active) | – | 14.6% |
| CN(C1c2ccccc2Oc2ccccc21)S(=O)(=O)c1cc(Cl)ccc1Cl | 78.2 | 14.9% | 54.3% | 69.7% | 73.5% | 68.6% | 29.1% | 60.6% | 63.6% | 39.2% | 33.8% | 20.5% | 56.2% | 65.7% | 43.8% | 54.5% | 39.3% | 32.6% | – | 67% |
